Measured values reported in PubChem BioAssay (NCI).
Compounds without any hit were thinned out: in the full panel of roughly 83,000, 20% have a hit.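 Note: values are percent growth. 100 is the growth of untreated cells, values between 100 and 0 indicate rising inhibition; between -100 and 0 indicates cell death.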 A number with no mark means an inactive call. The source made the active and inactive calls. The calls were made as follows: active = growth percent below 10; inactive = the rest.

Assays:
Test in all cases: NCI-60 one-dose screen, 48 h (100 = growth as untreated, 0 = no growth, -100 = all killed)
NCI-H23 lung = conditions: 10 µM unless noted
NCI-H226 lung = conditions: 10 µM unless noted
NCI-H322M lung = conditions: 10 µM unless noted
HOP-62 NSCLC = conditions: 10 µM unless noted
NCI-H460 lung = conditions: 10 µM unless noted
HOP-92 NSCLC = conditions: 10 µM unless noted
NCI-H522 lung = conditions: 10 µM unless noted
A549/ATCC NSCLC = conditions: 10 µM unless noted
786-0 renal = conditions: 10 µM unless noted
COLO 205 colon = conditions: 10 µM unless noted
DU-145 prostate = conditions: 10 µM unless noted
K-562 leukemia = conditions: 10 µM unless noted
MALME-3M melanoma = conditions: 10 µM unless noted
MDA-MB-231 breast = conditions: 10 µM unless noted
RXF 393 renal = conditions: 10 µM unless noted
SF-268 CNS = conditions: 10 µM unless noted
SF-295 CNS = conditions: 10 µM unless noted
SF-539 CNS = conditions: 10 µM unless noted
UACC-257 melanoma = conditions: 10 µM
M14 melanoma = conditions: 10 µM unless noted

| SMILES | growth (NCI-H23 lung) | growth (NCI-H226 lung) | growth (NCI-H322M lung) | growth (HOP-62 NSCLC) | growth (NCI-H460 lung) | growth (HOP-92 NSCLC) | growth (NCI-H522 lung) | growth (A549/ATCC NSCLC) [%] | growth (786-0 renal) [%] | growth (COLO 205 colon) | growth (DU-145 prostate) | growth (K-562 leukemia) | growth (MALME-3M melanoma) | growth (MDA-MB-231 breast) | growth (RXF 393 renal) | growth (SF-268 CNS) [%] | growth (SF-295 CNS) | growth (SF-539 CNS) | growth (UACC-257 melanoma) | growth (M14 melanoma) |
| --- | --- | --- | --- | --- | --- | --- | --- | --- | --- | --- | --- | --- | --- | --- | --- | --- | --- | --- | --- | --- |
| COc1cc(O)c2c(c1)/C=C/C[C@H](O)[C@H](O)C(=O)/C=C\C[C@H](C)OC2=O | -1.38% (active) | 40.6% | 64% | 51.1% | 23.2% | -15.4% (active) | -61.3% (active) | 58.6 | 24.7 | -5.15% (active) | -2.78% (active) | 9.06% (active) | -20.3% (active) | -7.72% (active) | -56.9% (active) | 34.9 | 60.2% | -24.8% (active) | -19.7% (active) | -22.7% (active) |
| N/C(=N\c1nc2c(Cl)cccc2s1)C(Cl)(Cl)Cl | 93.2% | 107% | 0.236% (active) | 40.8% | 24.2% | 64.3% | 89.1% | 30 | 90.9 | 51.9% | 3.92% (active) | 91.3% | 104% | 76.1% | 55.2% | 81 | 20.1% | 71.1% | 90.7% | 97.7% |
| N#C/C(=C\c1ccc(Cl)cc1Cl)C(N)=O | 104% | 109% | 100% | 101% | 106% | 122% | 93.9% | 109 | 101 | 117% | 114% | 80.3% | 105% | 100% | 102% | 101 | 107% | 104% | 109% | 99.4% |
| O=C(O)c1ccc(-n2cc(CNc3ccc(F)cc3)c(-c3ccc(C(F)(F)F)cc3)n2)cc1 | 93.3% | 88.8% | 89.9% | 81.3% | 84.4% | 78.3% | 93.8% | 74 | 105 | 103% | 98.2% | 58.6% | 97.6% | 100% | 88.2% | 80.9 | 63.9% | 88.8% | 90.9% | 92.6% |
| CC(C)SC1=NC(=C(C(=N1)NC2=ClC=CC=C2)C#N)C3=CC=CC=C3 | 37.7% | 69.3% | 28% | 72.9% | 22.2% | 76.6% | 84.5% | 35.2 | 34.7 | 71.4% | 81.2% | 59.6% | 65.4% | 78.9% | 69.3% | 78.4 | 52.8% | 44.9% | 100% | 89.1% |
| COc1cccc(/C=C/C(=O)c2ccc(NC(=O)COc3cccc4cccnc34)cc2)c1 | 99.3% | 93.9% | 95.5% | 112% | 101% | 107% | 90.2% | 95.2 | 96.8 | 105% | 90.2% | 82.1% | 108% | 98.4% | 107% | 96.3 | 96.6% | 101% | 103% | 104% |
| COc1ccc(-c2nc3cc(Cl)c(Cl)cc3n2CC(=O)N=Nc2c(O)[nH]c3ccc(Cl)cc23)cc1 | 21.2% | -8.97% (active) | 46.1% | 0.657% (active) | 16.9% | -28% (active) | 37.6% | 18.5 | 24.7 | -3.46% (active) | -10.9% (active) | 32.1% | -10.1% (active) | 29.8% | -48.2% (active) | 51.8 | 4.56% (active) | 36% | 71.9% | 11.9% |
| NC(=O)c1c(NC(=O)c2cccc(OC(F)(F)F)c2)sc2c1CCC(=O)C2 | 25.8% | 80.1% | 110% | 102% | 96.6% | 71.6% | 20.6% | 74.7 | 89.4 | 85.7% | 107% | 13.5% | 81.3% | 63.3% | 36.4% | 55.7 | 46.1% | 25.7% | 81.8% | 37.6% |
| COc1ccccc1/C=C/C=N/NC1=NC2C(S1)N(C)C(=O)N2c1ccccc1 (stereo not given) | 30.1% | 45.5% | 38.1% | 46% | 2.27% (active) | 38.9% | 13.1% | 22.5 | 16.8 | -4.6% (active) | 8.54% (active) | 14.3% | 45.7% | 18.8% | 1.56% (active) | 44.4 | 9.01% (active) | -15.5% (active) | 79.8% | -12.1% (active) |
| C=CCn1c(SCC(=O)Nc2ccc(OC)cc2)nnc1-c1ccc(Cl)cc1 | 81.1% | 88.8% | 96.4% | 101% | 104% | 68.8% | 83.4% | 103 | 104 | 107% | 99.5% | 89.6% | 89.9% | 85.3% | 86.6% | 90.6 | 98.1% | 94.8% | 97.1% | 96.3% |
| CC1CCc2c(sc3nc(SCC(=O)N/N=C/c4cccc(O)c4O)n(-c4ccccc4)c(=O)c23)C1 (stereo not given) | 88% | 87.4% | 96.8% | 71.2% | 88.4% | 45.4% | 83.1% | 86.2 | 99.7 | 110% | 74.7% | 77.6% | 95.1% | 84.6% | -2.02% (active) | 105 | 86.7% | 94.7% | 100% | 84.4% |
| CCN1CCN(c2cc(C(=O)Nc3nc4ccc(Oc5ccnc(C(=O)NC)c5)cc4s3)cc(C(F)(F)F)c2)CC1 | 89.6% | 90.8% | 95% | 104% | 46.4% | 91.1% | 78.7% | 86.5 | 70 | 59.9% | 85.8% | 55.3% | 75.7% | 86.2% | -15.6% (active) | 92.7 | 83% | 92.9% | 94.2% | 67.7% |
| CC(=O)Nc1nc2c(s1)C1=CC[C@H]3[C@@H]4CC[C@H](C(C)=O)[C@@]4(C)CC[C@@H]3[C@@]1(C)CC2 | 81.2% | 94.8% | 77.1% | 62.8% | 64.4% | 105% | 90.8% | 51.7 | 25 | 57% | 85.9% | 8.05% (active) | 72.6% | 57.7% | -29.3% (active) | 90.2 | -16.9% (active) | 40.2% | 73.2% | 87% |
| O=C(/C=C1\C=CN(CCCCO)c2ccccc21)n1ccc2ccccc21 | 101% | 86.4% | 102% | 84.2% | 103% | 98.4% | 99.7% | 105 | 107 | 104% | 107% | 109% | 99.2% | 98.5% | 113% | 107 | 103% | 98.6% | 105% | 94.6% |
| O=C1/C(=C/c2ccccc2[N+](=O)[O-])Oc2ccc(O)cc21 | 43.7% | 78.6% | 79.8% | 78.3% | 72.3% | 80% | -5.14% (active) | 84.8 | 46.3 | 20.2% | 29.8% | 4.21% (active) | 47.8% | 30.2% | 12.3% | 78.5 | 88.9% | 15.2% | 60.3% | 54.9% |
